Results on 13 compounds are retold here after PubChem BioAssay.

Calls of active or inactive are those of the source. Unless noted, the rule behind the calls is not given here.

Assay [1] in a line: resazurin metabolic signal in HepG2 cells – cell-based, resazurin fluorescence, 24 h, PK04 Diversity Set, profiling panel (AID 1172). Note: test concentration not given here. The note with it: HepG2 viability, higher = more signal.
Assay [2] is described as follows: budding yeast growth changes without added modifier – OD600, strain BY4716, 24 h, basal condition, primary screen (AID 1173). The note with it: S. cerevisiae BY4716 growth, OD600, 24 h; higher = more signal, called active from +8 up or from −8 down.
A short description of assay [3]: viability profiling in MM1S myeloma cells – cell-based, resazurin fluorescence, basal, 24 h, PK04 Diversity Set, profiling panel (AID 1174).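 Note: MM1S multiple myeloma cell line; test concentration not given here.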 The note with it: higher = more signal, called active from +8 up or from −8 down. Background: Alamar Blue is a resazurin reagent that responds to reducing activity.
The target of assay [4] is Dihydroorotate dehydrogenase (quinone), mitochondrial (Plasmodium falciparum (isolate 3D7)) (UniProt Q08210). In words: inhibition of P. falciparum DHODH – biochemical, C-terminal His tag, absorbance 600 nm, primary screen (AID 1175).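 Note: recombinant parasite enzyme with a five histidine tag at its C terminus; test concentration not given here.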 The note with it: PfDHODH enzyme, DCIP absorbance 600 nm; higher = more signal, called active from +8 up or from −8 down.
Assay [5] can be described thus: inhibition of PAO1 biofilm formation – strain PAO1, LB-PBS medium, absorbance 600 nm, primary screen (AID 1176). Note: test concentration not given here. The note with it: P. aeruginosa PAO1 growth/biofilm, A600, 12 h; higher = more signal.
Assay [6] in a line: growth modulation of vineyard yeast isolate – strain RM11-1a, OD600, basal, 24 h, primary screen (AID 1177).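 Note: cultures grown under basal conditions with no added stressor; test concentration not given here.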 Particulars: S. cerevisiae RM11-1a growth, OD600, 24 h; higher = more signal, called active from +8 up or from −8 down.
A short description of assay [7]: growth of efflux-deficient E. coli DRC39 – strain DRC39, OD650, 24 h, E. coli filamentation inducers, primary screen (AID 1178).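 Note: growth measured as culture turbidity by optical density at 650 nm; test concentration not given here.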 Particulars: E. coli DRC39 acrAB, higher = more signal, called active from +8 up or from −8 down.
Assay [8] in a line: growth of efflux-deficient E. coli DRC39 – strain DRC39, OD650, 48 h, E. coli filamentation inducers, primary screen (AID 1179).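 Note: screen aims at cell division blockers that make cells filament.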 The note with it: E. coli DRC39 delta-acrAB growth, higher = more signal, called active from +8 up or from −8 down.
A short description of assay [9]: viability profiling in RPMI8226 myeloma cells – cell-based, resazurin fluorescence, basal, 24 h, PK04 Diversity Set, profiling panel (AID 1180).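 Note: RPMI8826 multiple myeloma cell line at 5000 cells per well; test concentration not given here.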 The note with it: higher = more signal.
In assay [10] the target is E3 ubiquitin-protein ligase XIAP (Homo sapiens) (UniProt P98170). In words: small molecules binding XIAP protein – biophysical, small-molecule microarray, fluorescence 635 nm, primary screen (AID 1181).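 Note: score merges 667 nm emission and signal to noise over triplicate slides.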 The note with it: higher = more signal.
Sequence of E3 ubiquitin-protein ligase XIAP (Homo sapiens) (P98170 whole entry, looked up): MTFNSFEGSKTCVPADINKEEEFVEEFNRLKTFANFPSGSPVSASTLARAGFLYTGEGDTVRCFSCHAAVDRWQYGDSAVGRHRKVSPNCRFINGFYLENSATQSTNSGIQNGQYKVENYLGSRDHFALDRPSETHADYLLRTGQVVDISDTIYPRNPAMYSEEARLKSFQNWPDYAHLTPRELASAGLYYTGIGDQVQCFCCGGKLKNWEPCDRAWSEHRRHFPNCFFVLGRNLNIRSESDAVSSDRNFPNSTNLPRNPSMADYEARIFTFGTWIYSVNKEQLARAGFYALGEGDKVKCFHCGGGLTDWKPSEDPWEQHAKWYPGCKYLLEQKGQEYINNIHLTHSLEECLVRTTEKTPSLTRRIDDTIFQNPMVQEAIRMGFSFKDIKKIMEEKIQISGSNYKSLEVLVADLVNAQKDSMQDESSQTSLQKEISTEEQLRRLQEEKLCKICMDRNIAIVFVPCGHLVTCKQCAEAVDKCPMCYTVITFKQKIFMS

Sequence of Dihydroorotate dehydrogenase (quinone), mitochondrial (Plasmodium falciparum (isolate 3D7)) (Q08210 whole entry, looked up): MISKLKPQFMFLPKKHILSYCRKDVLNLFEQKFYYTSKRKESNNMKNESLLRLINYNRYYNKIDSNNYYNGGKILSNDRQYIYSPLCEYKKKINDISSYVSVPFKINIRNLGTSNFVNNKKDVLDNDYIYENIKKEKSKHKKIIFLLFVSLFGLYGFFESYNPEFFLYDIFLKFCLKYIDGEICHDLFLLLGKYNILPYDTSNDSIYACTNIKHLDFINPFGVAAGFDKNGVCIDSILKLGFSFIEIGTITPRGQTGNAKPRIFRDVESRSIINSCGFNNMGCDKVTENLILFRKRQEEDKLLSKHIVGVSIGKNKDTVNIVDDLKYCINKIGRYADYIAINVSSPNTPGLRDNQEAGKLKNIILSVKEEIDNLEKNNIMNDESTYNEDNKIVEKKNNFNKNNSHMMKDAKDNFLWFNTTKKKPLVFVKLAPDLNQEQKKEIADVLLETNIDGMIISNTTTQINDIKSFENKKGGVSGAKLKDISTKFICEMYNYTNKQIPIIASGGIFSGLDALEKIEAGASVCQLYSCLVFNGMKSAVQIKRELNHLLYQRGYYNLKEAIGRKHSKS

On to `C=C(COC)/C(=C/C[C@H](OC(=O)c1ccncc1)c1ccc(OCCO)cc1)c1cnc2ccccc2c1`, for which the z-score in [1] is 0.444; in assay [2], -0.309 (inactive); in assay [3], -0.389 (inactive); in assay [5], 0.424 (inactive); in assay [6], -0.401 (inactive); in assay [7] it was -0.802 (inactive). The z-score is -0.679 (inactive) in assay [8] and -0.342 in assay [9]. Besides, the composite z-score in [4] is -3.5 (inactive); in assay [10] it was -0.174.
`CCN(CC)c1ccc(N2CC=CC34O[C@@H]5/C=C\CCC(C)OC(=O)C5[C@H]3C(=O)N(C(CO)C(C)C)[C@@H]4C2=O)cc1` (stereo not given in full): the z-score in [1] is -0.364; in assay [2], 0.0948 (inactive); in assay [3], 0.509 (inactive); in assay [5], -0.525 (inactive); in assay [6] it was -0.185 (inactive); in [7] it was 0.496 (inactive). For the same compound, the values for the z-score in assay [8] and in assay [9] were 0.767 (inactive) and 0.259, respectively. The composite z-score was -2.68 (inactive) in assay [4] and 0.0049 in [10].
`[N-]=[N+]=NCc1ccccc1C[C@]1(C(=O)O)N=C(c2ccc(OCCCO)cc2)O[C@H]1c1ccccc1N=[N+]=[N-]`: the z-score in [1] is -0.213; in assay [2], -0.496 (inactive); in [3], -1.43 (inactive); in [5], -0.043 (inactive); in [6], 1.45 (inactive); in [7] it was 0.989 (inactive). The z-score in assay [8] was -0.0775 (inactive); in assay [9], -1.82. Moreover, the composite z-score in [4] was 2.26 (inactive); in assay [10], 0.0808.
On to `C#CCN(CC=C(C)C)[C@H](CO)c1ccccc1`, for which the z-score in assay [1] is 0.0941; in assay [2], -8.3 (active); in assay [3] it was 0.101 (inactive); in assay [5], -0.635 (inactive); in assay [6], -0.0386 (inactive); in assay [7] it was -0.997 (inactive). Moreover, the z-score in [8] was -1.3 (inactive); in assay [9] it was -0.544. Further, the composite z-score was -2.54 (inactive) in assay [4] and -0.165 in assay [10].
On to `CCOC(=O)[C@H]1CC=C2CC1C(=O)N1CCC[C@@H]1[C@@H]2O[Si](C)(C)C(C)(C)C` (stereo not given in full), for which the z-score in [1] is 0.706; in [2], -14.4 (active); in [3], 0.425 (inactive); in assay [5] it was 0.543 (inactive); in assay [6], -0.335 (inactive); in assay [7], 0.665 (inactive). Besides, the z-score is -0.17 (inactive) in [8] and 1.04 in [9]. Besides, the composite z-score in assay [4] was -0.458 (inactive); in assay [10], -0.167.
With `CC(C)c1ccc(NN2C(C(O)C(c3ccccc3)c3ccccc3)C=CC3C(=O)N(c4ccccc4)C(=O)C32)cc1` (stereo not given), the z-score in assay [1] was -1.49; in assay [2] it was -0.141 (inactive); in assay [3], -1.35 (inactive); in [5], 0.642 (inactive); in assay [6], 1.17 (inactive); in [7] it was -1.39 (inactive). The results for the z-score in [8] and in assay [9] were -1.47 (inactive) and -0.912, respectively. The composite z-score in assay [4] was 0.704 (inactive); in [10], -0.0525.
With `COCCOC(=O)N1C(=O)[C@@]2(c3cc(C#Cc4ccc(OC)cc4)ccc31)[C@H](c1ccc(O)cc1)N1[C@H](c3ccccc3)[C@H](c3ccccc3)OC(=O)[C@H]1[C@@H]2C(=O)NC[C@H](O)c1ccccc1`, the z-score is -0.372 in assay [1]; 0.895 (inactive) in assay [2]; -0.5 (inactive) in [3]; 0.429 (inactive) in assay [5]; 0.95 (inactive) in [6]; 0.351 (inactive) in [7]. Besides, the z-score in assay [8] is -0.206 (inactive); in [9], -0.573. The composite z-score is 1.49 (inactive) in assay [4] and -0.296 in [10].
As to `COc1cc2c(cc1OC)CN(C(=O)[C@H]1[C@@H]3C(=O)O[C@@H](c4ccccc4)[C@@H](c4ccccc4)N3[C@@H](c3ccc(O)cc3)[C@]13C(=O)Nc1ccc(C#CC4=CCCCC4)cc13)CC2`, the z-score in assay [1] was -0.436; in [2] it was -1.16 (inactive); in [3], -0.16 (inactive); in assay [5] it was 1.08 (inactive); in [6] it was 0.449 (inactive); in assay [7], -0.222 (inactive). Besides, the z-score was -0.273 (inactive) in [8] and 0.916 in assay [9]. The composite z-score in assay [4] was -1.05 (inactive); in assay [10] it was -0.359.
For the compound `CC(C)(C)OC(=O)CC[C@]1(C(=O)O)N=C(c2ccc(OCCCO)cc2)O[C@H]1c1ccccc1N=[N+]=[N-]`, the z-score in assay [1] was 0.144; in assay [2] it was -0.278 (inactive); in assay [3], -1.32 (inactive); in [5] it was 0.286 (inactive); in assay [6], -0.715 (inactive); in assay [7], 0.0508 (inactive). The z-score in assay [8] was 0.49 (inactive); in assay [9], 0.056. Further, the composite z-score in assay [4] is -0.533 (inactive); in assay [10], 0.0989.
Regarding `CN(C)C(=O)[C@@]1(Cc2ccccc2CN=[N+]=[N-])N=C(c2ccc(OCCCO)cc2)O[C@H]1c1ccccc1`, the z-score in [1] was 0.0128; in assay [2] it was 1.11 (inactive); in assay [3], -1.82 (inactive); in assay [5], 0.41 (inactive); in assay [6], 1.39 (inactive); in [7], 0.316 (inactive). Moreover, the z-score in [8] was 0.0743 (inactive); in [9], -3.38. Besides, the composite z-score in [4] is 1.12 (inactive); in assay [10] it was -0.0118.
For the compound `COCCOC(=O)N1C(=O)[C@@]2(c3ccccc31)[C@H](c1ccccc1OCCO)N1[C@H](c3ccccc3)[C@H](c3ccccc3)OC(=O)[C@H]1[C@@H]2C(=O)Nc1nc2ccccc2s1`, the z-score in [1] was 0.487; in [2], 1.33 (inactive); in assay [3] it was -0.442 (inactive); in assay [5], 2.76 (inactive); in assay [6], 2.22 (inactive); in [7], 0.931 (inactive). The z-score is 1.74 (inactive) in assay [8] and 0.0081 in assay [9]. Further, the figures for the composite z-score in [4] and in assay [10] were 0.662 (inactive) and 0.0623, respectively.
For `COCCOC(=O)N1C(=O)[C@@]2(c3cc(C#Cc4ccc(OC)cc4)ccc31)[C@H](c1ccccc1OCCO)N1[C@H](c3ccccc3)[C@H](c3ccccc3)OC(=O)[C@H]1[C@@H]2C(=O)N1CCN(c2ncccn2)CC1`, the z-score in assay [1] is 0.214; in assay [2] it was 2.12 (inactive); in assay [3], -0.539 (inactive); in assay [5] it was 1.64 (inactive); in [6], 3.89 (inactive); in assay [7], 0.0722 (inactive). Also, the z-score in assay [8] is 0.857 (inactive); in assay [9], 0.0636. Moreover, the composite z-score was 0.478 (inactive) in assay [4] and 0.397 in assay [10].
With `[N-]=[N+]=NCc1ccccc1C[C@@]1(C(=O)NCC(O)CO)N=C(c2ccc(OCCCO)cc2)O[C@@H]1c1ccccc1N=[N+]=[N-]` (stereo not given in full), the z-score in [1] was -2.35; in [2] it was -0.927 (inactive); in assay [3], -2.87 (inactive); in [5], 1.35 (inactive); in [6], 0.977 (inactive); in assay [7], 0.707 (inactive). Moreover, the values for the z-score in assay [8] and in [9] were -0.506 (inactive) and -2.85, respectively. The composite z-score is 2.22 (inactive) in assay [4] and 0.1 in [10].
